Test results: PubChem BioAssay AID1903 (Southern Research Specialized Biocontainment Screening …, 2009)
The whole screen tested about 310,000 compounds, of which about 1,200 (0.39%) were called active. No rule for the calls is given here. The list is a sample of the results. Measured potencies and affinities stand elsewhere.

molecular target: Large T antigen (Simian virus 40) (UniProt P03070); assay: TAg ATPase/helicase activity blockers – biochemical (AID 1903); conditions: SV40 large T antigen ATPase/helicase inhibition assay; at 20 µM; stronger effect = higher value
Sequence (P03070 whole entry, looked up): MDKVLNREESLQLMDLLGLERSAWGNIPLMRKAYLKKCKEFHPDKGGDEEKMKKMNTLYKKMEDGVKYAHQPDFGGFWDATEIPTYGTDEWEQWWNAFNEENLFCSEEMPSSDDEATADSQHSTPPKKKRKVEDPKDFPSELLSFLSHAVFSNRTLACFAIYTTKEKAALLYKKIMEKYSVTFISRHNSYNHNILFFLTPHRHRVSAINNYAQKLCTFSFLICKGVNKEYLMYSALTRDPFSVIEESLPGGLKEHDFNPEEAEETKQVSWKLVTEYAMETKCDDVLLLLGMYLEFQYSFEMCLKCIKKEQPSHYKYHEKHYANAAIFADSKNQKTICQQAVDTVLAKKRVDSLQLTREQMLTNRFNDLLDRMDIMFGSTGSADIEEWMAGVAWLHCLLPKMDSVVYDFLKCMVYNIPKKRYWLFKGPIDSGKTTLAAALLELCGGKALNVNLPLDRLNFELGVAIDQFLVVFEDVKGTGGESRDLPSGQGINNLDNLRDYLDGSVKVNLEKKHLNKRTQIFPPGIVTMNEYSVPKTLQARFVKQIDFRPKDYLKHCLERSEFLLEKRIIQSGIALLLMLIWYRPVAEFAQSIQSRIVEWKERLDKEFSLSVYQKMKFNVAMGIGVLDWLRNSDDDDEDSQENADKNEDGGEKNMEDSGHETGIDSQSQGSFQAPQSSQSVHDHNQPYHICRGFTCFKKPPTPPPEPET

inhibition, inactive:
CC(=O)N/C(=C\c1ccc(F)cc1)C(=O)NC(C(=O)O)C(C)C (stereo not drawn) 0.16%
O=c1cc(O)nc(SCc2ccccc2)n1-c1ccc(Cl)cc1 7.14%
COc1ccc(NC(=O)CC2SC(=NCc3ccccc3OC)NC2=O)cc1 (stereo not drawn) 0.11%
COc1ccc(NC(=O)CSc2nnc(CC(=O)Nc3ccc(F)cc3)n2C)cc1 6.25%
O=C(COC(=O)C1CCCN1C(=O)C12CC3CC(CC(C3)C1)C2)c1ccc(Br)cc1 (stereo not drawn) 3.8%
Cc1occc1C(=O)N1CCCC(N2CCN(c3ccccc3F)CC2)C1 (stereo not drawn) 7.6%
O=C(NCC1CC1)[C@]1(C(F)(F)F)C[C@H](CCC2CCCCC2)CCCO1 2.31%
Fc1ccc(-c2nnc(CSc3nnc4ccccn34)o2)cc1 14.8%
O=c1cc(-c2ccc(O)cc2)oc2c([C@@H]3O[C@H](CO)[C@@H](O)[C@H](O)[C@H]3O)c(O)c([C@@H]3O[C@H](CO)[C@@H](O)[C@H](O)[C@H]3O)c(O)c12 7.48%
O=c1cc(-c2ccc(O)cc2)oc2c(C3OCC(O)C(O)C3O)c(O)c(C3OC(CO)C(O)C(O)C3O)c(O)c12 (stereo not drawn) 45.1%
CC(=O)Cc1cc(=O)c2c(C)cc(O)c(C3OC(CO)C(O)C(O)C3O)c2o1 (stereo not drawn) 5.68%
O=c1cc(-c2ccc(O)cc2)oc2cc(O[C@@H]3O[C@H](CO)[C@@H](O)[C@H](O)[C@H]3O[C@@H]3OC[C@](O)(CO)[C@H]3O)cc(O)c12 8.96%
O=c1c(-c2ccc(O)cc2)coc2c(C3O[C@H](CO)[C@@H](O)[C@H](O)[C@H]3O)c(O)ccc12 (stereo partly drawn) 24.2%
O=C(O)C1OC(Oc2cc3oc(-c4ccccc4)cc(=O)c3c(O)c2O)C(O)C(O)C1O (stereo not drawn) 17.2%
COc1c(O)cc2c(c1O)C1OC(CO)C(O)C(O)C1OC2=O (stereo not drawn) 2.96%
O=c1cc(-c2ccc(O)cc2)oc2c(C3O[C@H](CO)[C@@H](O)[C@H](O)[C@H]3O)c(O)cc(O)c12 (stereo partly drawn) 26%
CC(O)CNCCOc1ccccc1-c1ccccc1 (stereo not drawn) 8.76%
CCOC(=O)CN1C(=O)NC(C)(c2ccc(OC(F)F)cc2)C1=O (stereo not drawn) 11.6%
CCC1(C)N=c2c(c(=O)n(C)c(=O)n2C)=NO1 (stereo not drawn) 2.8%
CC(C)CN1C(=O)NC2(CCCc3ccccc32)C1=O (stereo not drawn) 25%
COc1ccc(/C=C(/NC(=O)c2ccc(C)cc2)C(=O)NCC2CCCO2)cc1 (stereo not drawn) 9.41%
CCOC(=O)Nc1nc(-c2ccccc2)c(C(=O)c2ccccc2)s1 10%
c1ccc(C2[C@H]3CN(Cc4cccnc4)[C@H](c4ccccc4)C34CC2(c2cccnc2)C4)cc1 (stereo partly drawn) 5.83%
CCOC(=O)CSc1ncnc2c1cnn2-c1ccc(Cl)cc1 2.59%
COC(=O)c1nn(-c2ccccc2)c(Cl)c1/C=N/OCc1c(Cl)cccc1Cl 6.28%
COc1cc2c(cc1OC)CC(=O)N(C)CC2 -0.375%
COc1cc2c(cc1OC)CN(Cc1ccccc1)CC2 4.34%
COc1cc(NC(=O)CN2CCCCC2C)c(C)cc1[N+](=O)[O-] (stereo not drawn) -0.94%
Nn1c(SCC(=O)NC(=O)NCc2ccco2)nnc1-c1ccc(OC(F)F)cc1 19.9%
Cc1ccc(Nc2n[nH]c(C)c2[N+](=O)[O-])cc1 -4.15%
Cc1ccc(Nc2n[nH]c(C)c2[N+](=O)[O-])cc1C 4.58%
O=C(NC1CCN(C(=O)Nc2ccc(F)cc2)CC1)c1ccc(F)cc1 -6.41%
O=C(O)c1cc(S(=O)(=O)O)ccc1O -2.3%
CC1=C/C(=C(\c2ccc(O)c(C)c2)c2ccccc2S(=O)(=O)O)C=CC1=O 1.87%
O=C(NCC(c1cccs1)N1CCOCC1)c1ccc(Cl)cc1 (stereo not drawn) 20.7%
S=C(Nc1ccc(Nc2ccccc2)cc1)N1CCN(c2ncccn2)CC1 26.2%
COc1cc2c(cc1O)C(Cc1ccc(O)cc1)NCC2 (stereo not drawn) 14.4%
COc1cc2c(cc1OC)C(Cc1ccc(O)cc1)NCC2 (stereo not drawn) 70.4%
c1ccc(CCc2nn3c(Cn4nnc5ccccc54)nnc3s2)cc1 -1.97%
O=C1c2ccccc2CCCC12N=NCC2c1cccc2ccccc12 (stereo not drawn) -6.72%
Cc1ncc(CO)c(/C=N/NC(=O)c2ccc(O)cc2)c1O 4.85%
Cc1ncc(CO)c(/C=N/NC(=O)c2ccc(Br)cc2)c1O 3.1%
O=C1C(Cc2ccccc2)Nc2ncnc(N3CCCCC3)c2N1Cc1ccc(Cl)cc1 (stereo not drawn) 23.8%
Oc1ccc(C2=NNC(c3ccc(O)cc3)=NN2)cc1 6.31%
Oc1ccc(-c2cccc(-c3ccc(O)cc3)n2)cc1 24.3%
C=CSc1sc(Cl)c(N2CCOCC2)c1[N+](=O)[O-] 15.5%
C=CS(=O)(=O)c1sc(Cl)c(N2CCOCC2)c1[N+](=O)[O-] 28.6%
Cc1nc(-c2ccc(C(=O)Nc3cccc(Br)c3)cc2)cs1 5.4%
O=C(O)c1cn(CCOc2ccccc2Cl)c2ccccc12 -2.87%
CCNC(=O)NC(=O)CN(C)c1ccccc1 1.38%
COc1ccc(N(CC(=O)Nc2cc(C)on2)S(=O)(=O)c2cc(C)ccc2C)cc1 -9.08%
Cc1cccc(N=Nc2cnc(N)s2)c1 14.7%
COc1cc(C(=O)O)ccc1Cl 8.61%
COc1ccc(/C=C/C(=O)N(Cc2ccccc2)c2ccccn2)cc1OC -1.52%
O=C(/C=C/c1c(F)cccc1Cl)Nc1nc2ccccc2[nH]1 9%
COc1ccc2cc(C(=O)CS(=O)(=O)c3ccccc3)c(=O)oc2c1 3.93%
O=C(CS(=O)(=O)c1ccccc1)c1cc2ccccc2oc1=O 32.7%
Cc1cc(NC(=O)c2nn3cccnc3c2Cl)no1 4.99%
